From PubChem
Only some compounds are listed: those with a hit (about 19% of all), similar ones and a draw of the others.
DT40 TDP1 CPT – qHTS for Inhibitors of human tyrosyl-DNA phosphodiesterase 1 (TDP1): qHTS in cells in presence of CPT | chicken DT40 Tdp1-/-;hTDP1 cells + 20 nM CPT, ATP luminescence, 48 h | Potency, µM (series often up to 46.2 µM), without a hit: top-dose activity change, negative = growth inhibition, usual class: inhibitors | 420,000 tested, 12% active; note: nearly all actives have a fitted effect of over 55% in size
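Chicken DT40 Tdp1-/- cells complemented with human TDP1, 400 cells/well, exposed to compounds plus 20 nM camptothecin for at least 48 h at 37 C; viability read as ATP content by CellTiter-Glo luminescence.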
HT1080 IDH1KD tx – qHTS for induction of synthetic lethality in tumor cells producing 2HG: qHTS for the HT-1080-IDH1KD cell line; HT-1080 IDH1 knockdown viability, ATP luminescence, 48 h; AID 686971, 2013; 360,000 tested, 2% active; Potency, µM (top dose mostly 46.1 µM), without a hit: at the highest dose activity, negative = toxicity, actives largely listed as cytotoxic;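 note: 0% = DMSO wells and -100% = cell-free medium wells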
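Viability of IDH1-knockdown HT-1080 fibrosarcoma cells was assessed by CellTiter-Glo after 48 h at 37 °C with titrated compound; concentration-effect curves were classified by fit quality and response size.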
KB-V1 cytotox – qHTS assay for MDR1-selective chemotherapeutics: Primary screen using the drug-selected MDR subline cells KB-V1; KB-V1 MDR cells viability, CellTiter-Glo, 72 h; Potency, µM (doses to about 46.1 µM), hits mostly cytotoxic; 400,000 tested, 3.4% active; note: nearly all actives have a fitted effect of over 60% in size
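In this primary screen, KB-V1 cells overexpressing P-gp are incubated with library compounds (lowest to highest concentration) for 72 h at 37 degrees C before a luminescent ATP viability read.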
KB-3-1 cytotox – qHTS assay for MDR1-selective chemotherapeutics: Primary screen using the parental adenocarcinoma cell KB-3-1; KB-3-1 viability, CellTiter-Glo ATP luminescence, 72 h; Potency, µM (series often up to 46.1 µM), most hits filed as cytotoxic; 400,000 tested, 1.4% active; AID 1347075, 2019; note: nearly all actives have a fitted effect of over 60% in size
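Screening of KB-3-1 cells (DMEM, 10% FBS, phenol-red free) ran from lowest to highest compound concentration; after 72 h at 37 °C viability was read luminescently and curves fitted.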
DT40 TDP1 no CPT – qHTS for Inhibitors of human tyrosyl-DNA phosphodiesterase 1 (TDP1): qHTS in cells in absence of CPT. DT40 Tdp1-/- hTDP1 cells, no CPT, ATP luminescence, 48 h. Potency, µM (top dose mostly 46.2 µM), for the others: at the highest dose activity change, negative = growth inhibition, most hits filed as inhibitors. 420,000 tested, 15% active. AID 686978, 2013; note: nearly all actives have a fitted effect of over 55% in size
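Luminescent ATP content (CellTiter-Glo) served as the growth readout. Knockout chicken DT40 cells expressing human TDP1 were exposed to compounds without camptothecin for a minimum 48 hr at 37 °C.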
HT1080-NT tox – qHTS for induction of synthetic lethality in tumor cells producing 2HG: qHTS for the HT-1080-NT fibrosarcoma cell line | HT-1080-NT fibrosarcoma viability, CellTiter-Glo ATP luminescence, 48 h | Potency, µM (titrated, usually from 46.1 µM), inactives show at the highest dose activity, negative = less viability, hits mostly cytotoxic | 360,000 tested, 1.6% active | AID 686970, 2013;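 note: NT is the 2HG producing partner of a matched IDH1 knockdown line; 0% = DMSO-treated cells and -100% = media-only wells without cells; nearly all actives have a fitted effect of over 55% in size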
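Viability by CellTiter-Glo luminescence after 48 h compound exposure at 37C of HT-1080-NT cells (750/well, RPMI, 5% FBS). % activity scaled between DMSO wells and medium-only wells, then curve-fitted and categorized by curve class.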
Active calls of the source: *; i = inactive; ? = inconclusive; · = no result shown. Calls come from the whole dose curve; as a rule, active = well fitted curve in the direction sought with a large enough effect; inconclusive = small, poorly fitted or top-dose-only effect, or another doubt; inactive = no such curve, though single readings can be large; an effect the other way counts as inactive or inconclusive. Unless noted, % is set by controls: 0 for no effect and ±100 for the full control effect; potency is the fitted concentration of half-maximal effect.

SMILES	DT40 TDP1 CPT	HT1080 IDH1KD tx	KB-V1 cytotox	KB-3-1 cytotox	DT40 TDP1 no CPT	HT1080-NT tox
O=C(c1cccs1)N1CCN(CCCc2ccccc2)CC1	-12%	-1%	12µM*	i	-21%	27%
Cc1ccc(S(=O)(=O)N2CCCC2)cc1S(=O)(=O)N1CCCC1	-9%	-12%	?	i	-20%	-9%
NC(=N\N=CCc1ccccc1)/C(N)=N/N=CCc1ccccc1	?	6%	i	i	?	8%
Cc1c(CC(=O)NCCc2ccccc2F)c(=O)oc2cc(O)c(Cl)cc12	-17%	·	·	·	-20%	·
COC(=O)c1ccc(C(=O)OC)c(NC(=S)N2CCC(C)CC2)c1	-9%	8%	16µM*	i	-9%	8%
CCN(c1ccccc1)S(=O)(=O)c1cccc(C(=O)Nc2cccc(C)n2)c1	23µM*	-10%	?	i	21µM*	-16%
Cc1cccc(NS(=O)(=O)c2ccc(-n3cccn3)cc2)c1C	13µM*	-21%	i	i	7.3µM*	-6%
CC[C@H](C)[C@@H]1NC(=O)[C@H]([C@@H](C)CC)NC(=O)[C@@H](CC(C)C)NC(=O)[C@H](Cc2ccccc2)NC(=O)[C@H](Cc2ccccc2)NC(=O)[C@@H]2CCCN2C(=O)[C@@H]2CCCN2C(=O)[C@H](C(C)C)NC(=O)[C@H](CC(C)C)NC1=O	6.5µM*	?	i	?	8.2µM*	?
CN1CCN(c2ccccc2NC(=O)c2ccc(-c3ccccc3[N+](=O)[O-])o2)CC1	15µM*	-30%	i	?	16µM*	-5%
CC(C)Nc1nc(Nc2ccc(Cl)cc2F)c2sccc2n1	21µM*	?	i	i	21µM*	?
CCCC(=O)NCCc1nc2ccccc2n1CC(=O)c1ccccc1	-11%	-5%	i	i	-6%	2%
COc1ccc(OCCCC(=O)OC(C)C(=O)Nc2ccc(S(N)(=O)=O)cc2)cc1 (stereo not given)	-7%	5%	i	i	-23%	-1%
O=C(NC1CCCC1)C1C(c2ccccc2)=Nc2ccccc2N1C(=O)c1cc(Cl)cc(Cl)c1 (stereo not given)	18µM*	-3%	?	?	29µM*	13%
COc1ccc(NS(=O)(=O)c2ccc(Br)s2)cc1OC	?	-30%	21µM*	i	?	-22%
CC(c1ccon1)N(C)Cc1cn(C)nc1-c1ccc2c(c1)OCCO2 (stereo not given)	11%	-5%	i	i	0%	6%
CCOC(=O)/C(=N\Nc1ccccc1Cl)N1CCN(Cc2ccccc2)CC1	?	-2%	3.7µM*	i	?	-5%
COc1ccc(N2C(=O)CSC23C(=O)N(Cc2ccccc2F)c2ccccc23)cc1Cl (stereo not given)	·	·	18µM*	?	·	·
Cc1ccc(N/C=C/C(=O)c2sc(-c3ccccc3)nc2C)cc1	?	?	?	?	23µM*	?
C[C@@H]1COc2cc(N(C)CCO)ccc2S(=O)(=O)N1	-21%	12%	?	i	-4%	19%
O=C(/C=C\c1ccc(-c2ccccc2)o1)c1ccccc1	?	-21%	i	i	?	-11%
CCOC(=O)C1(CCCc2ccccc2)CCN(C(=O)CCC2=NNC(=O)CC2)CC1	-18%	1%	i	i	-18%	5%
O=C(CCC1CCCN(C(=O)c2ccncc2)C1)NCc1ccc(F)c(F)c1 (stereo not given)	-17%	-2%	i	i	?	0%
Cc1cnc(C(=O)N2CCc3c([nH]c4ccccc34)C2c2ccc(F)cc2)cn1 (stereo not given)	-26%	-26%	i	?	?	-24%
CCCSc1ncc(Cl)c(C(=O)N2CCN(c3cccc(Cl)c3)CC2)n1	1.8µM*	·	·	·	?	·
Cc1ccc(S(=O)(=O)NC(C)(C)C)cc1C(=O)OCC(=O)N1CCCC1=O	-20%	8%	i	i	-6%	8%
SMILES	DT40 TDP1 CPT	HT1080 IDH1KD tx	KB-V1 cytotox	KB-3-1 cytotox	DT40 TDP1 no CPT	HT1080-NT tox
O=C(NCCc1ccccc1)C(=O)NCC1OCCN1S(=O)(=O)c1ccc(F)cc1 (stereo not given)	-24%	-1%	i	i	-13%	-9%
CN=c1scc(C)n1/N=C/c1ccc(O)c(O)c1O	16µM*	3%	i	i	18µM*	2%
CCCn1c(CN2CCN(C(=O)OCC)CC2)nc2cc(NC(C)=O)ccc21	?	-5%	i	?	16µM*	-2%
S=c1nc[nH]c2c1cnn2-c1ccccc1	-6%	0%	8.2µM*	?	5%	17%
O=C(NCc1cccnc1)c1cc(C2CCCN(S(=O)(=O)c3cccc4cccnc34)C2)on1 (stereo not given)	23µM*	5%	i	i	21µM*	5%
O=C1c2ccccc2C(=O)N1CC(O)Cn1nnc2ccccc21 (stereo not given)	1%	4%	i	i	-1%	-1%
COc1cccc(CN2CCN(c3cccc(C(F)(F)F)c3)CC2)c1OC	?	-4%	21µM*	i	?	3%
COc1ccc(C2=Nn3c(nnc3-c3ccccc3C(F)(F)F)SC2)cc1OC1CCOC1 (stereo not given)	·	·	i	?	·	·
COc1cc(OC)c2c(-c3cccc(-c4ccc(O)cc4)c3)cc(=O)oc2c1	?	?	?	16µM*	16µM*	?
O=S(=O)(N1CCCCC1)N1CCN(CC(O)COc2ccc3cc(Br)ccc3c2)CC1 (stereo not given)	11µM*	-28%	?	?	11µM*	-15%
O=C(Cn1ccc2ccccc2c1=O)NCCC(=O)N1CCN(c2cccc(C(F)(F)F)c2)CC1	21µM*	-7%	i	i	16µM*	3%
COc1ccccc1NS(=O)(=O)c1ccc(OC)c([N+](=O)[O-])c1	1%	5%	i	i	-13%	0%
CCOc1ccc(CCNC(=O)c2cccc(NC3=NC4CS(=O)(=O)CC4S3)c2)cc1 (stereo not given)	3%	-1%	?	i	5%	1%
CC1(c2ccccc2)NC(=O)N(CC(=O)NC(=O)NC2CCCC2)C1=O (stereo not given)	1%	-13%	i	i	0%	-7%
